High-throughput results: PubChem, National Center for Advancing Translational Sciences (NCATS)
This is a sample that favours compounds with a hit; in the whole collection about 9.5% have one here.
NPSR antag = antagonists of human neuropeptide S receptor cAMP signaling; Q6W5P4; CHO-NPSR cells, cAMP TR-FRET, antagonist mode; Potency, µM (titrated, usually from 38.3 µM), without a hit: top-dose activity change, negative = inhibition, actives largely listed as inhibitors; 220,000 tested, 1% active; further: nearly all actives have a fitted effect of over 50% in size
Tau FP inhib = blocks human tau fibril formation measured by polarization | K18 P301L tau heparin fibrillization, Alexa594 FP, 6 h | Potency, µM (highest dose often 57.7 µM), for inactives: at the highest dose activity, negative = inhibition, actives largely listed as inhibitors | 280,000 tested, 0.39% active | AID 1468; further: nearly all actives have a fitted effect of over 55% in size
Target sequence (P10636 561-689 P618L limits assumed): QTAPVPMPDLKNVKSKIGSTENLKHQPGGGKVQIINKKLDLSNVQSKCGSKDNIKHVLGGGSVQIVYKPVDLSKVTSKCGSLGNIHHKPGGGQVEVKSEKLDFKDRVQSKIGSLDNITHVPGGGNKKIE
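Read-out: fluorescence polarization of Alexa 594-labeled tau (0.24 uM), 555 nm excitation, 632 nm emission. Mixtures held 15 uM unlabeled K18 P301L, compound and 20 uM heparin, pH 7 acetate buffer, incubated 6 hr at 37 C.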
HPGD block = inhibitors of human 15-hydroxyprostaglandin dehydrogenase (HPGD); P15428; purified HPGD, NADH fluorescence kinetic, PGE2 substrate; Potency, µM, without a hit: top-dose activity change, negative = inhibition, most hits filed as inhibitors; 150,000 tested, 4.3% active; active means well fitted inhibition curve with a large enough effect, not every such curve was filed as active; inconclusive means small, poorly fitted or top-dose-only effect, or another doubt; inactive means no such curve, though single readings can be large or run the other way
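20 nM HPGD preincubated 15 min at room temperature with compound in 50 mM Tris-HCl pH 8, 0.01% Tween 20. Started with 1 mM NAD+ and 30 uM prostaglandin E2; NADH fluorescence (360/450 nm) read 5 times over 30-s intervals, last minus first.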
Tau fibril ThT = tau fibrillization inhibition (ThT binding) | P10636 | recombinant tau K18 P301L, heparin-induced fibrillization, ThT fluorescence | Potency, µM (top dose mostly 57.4 µM), for the others: at the highest dose activity, negative = inhibition, usual class: inhibitors | 270,000 tested, 2.1% active | AID 1460; further: nearly all actives have a fitted effect of over 55% in size
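In this qHTS, human K18 P301L tau is incubated with compound and heparin for 6 hr at 37 C, and Thioflavin T fluorescence then reports fibril load.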
Tau fluor counter = counter-screen for tau fibril formation inhibitors; tau K18 P301L (four-repeat tau fragment) Alexa594 fluorescence, heparin fibrillization; Potency, µM (doses to about 57.7 µM), without a hit: top-dose activity change, negative = decrease; 280,000 tested, 0.93% active; AID 1463; further: nearly all actives have a fitted effect of over 55% in size
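Human K18 P301L tau (15 uM unlabeled plus 0.24 uM Alexa 594-labeled, final) in 100 mM sodium acetate pH 7 was mixed with compound and 20 uM heparin and incubated 6 hr at 37 C.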
ALDH1A1 block = ALDH1A1 (human) enzyme inhibition. P00352. Purified ALDH1A1, NADH fluorescence, propionaldehyde substrate. Potency, µM (highest dose often 75.3 µM), for inactives: at the top dose activity, negative = inhibition, most hits filed as inhibitors. 220,000 tested, 7.3% active. AID 1030; active means well fitted inhibition curve with a large enough effect, not every such curve was filed as active; inconclusive means small, poorly fitted or top-dose-only effect, or another doubt; inactive means no such curve, though single readings can be large or run the other way;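 further: plate controls were no enzyme wells and a reference inhibitor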
Target sequence (P00352 whole entry, looked up): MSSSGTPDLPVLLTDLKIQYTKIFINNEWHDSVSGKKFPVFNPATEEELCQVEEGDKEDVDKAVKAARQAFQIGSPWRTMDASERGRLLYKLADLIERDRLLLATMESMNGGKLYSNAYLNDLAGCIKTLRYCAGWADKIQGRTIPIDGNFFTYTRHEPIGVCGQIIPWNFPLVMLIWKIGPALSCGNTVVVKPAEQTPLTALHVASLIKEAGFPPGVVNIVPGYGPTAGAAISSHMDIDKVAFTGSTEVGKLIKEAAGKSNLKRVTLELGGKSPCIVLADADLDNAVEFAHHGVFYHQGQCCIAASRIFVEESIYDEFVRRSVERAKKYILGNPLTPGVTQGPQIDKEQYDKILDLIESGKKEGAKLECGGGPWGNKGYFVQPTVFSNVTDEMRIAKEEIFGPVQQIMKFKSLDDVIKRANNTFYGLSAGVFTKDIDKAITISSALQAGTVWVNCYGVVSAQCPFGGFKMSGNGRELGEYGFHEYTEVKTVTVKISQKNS
An asterisk follows results filed as active; ? = inconclusive; / = no result given; [ ] = another dose, or the depositor's remark. Unless noted, the call rests on the fitted dose curve; in most records, active means well fitted curve in the direction sought with a large enough effect; inconclusive means small, poorly fitted or top-dose-only effect, or another doubt; inactive means no such curve, though single readings can be large; an effect the other way counts as inactive or inconclusive. Unless noted, on the % scale 0 is the no-effect control and ±100 the full control effect; potency means the concentration at half of the fitted maximal effect.

SMILES	NPSR antag	Tau FP inhib	HPGD block	Tau fibril ThT	Tau fluor counter	ALDH1A1 block
COC(=O)c1sc(NC(C)=O)c(C(=O)OC)c1C	-2%[46.1 µM]	3%	32µM*	-8%	-3%	?
Nc1ccc(C(=O)NCC(=O)O)cc1	/	?	-12%	32µM*	?	1%
CCC1C(=O)N=C(SCC(=O)Nc2ccc(C(=O)OC)cc2)NC1=O (stereo unspecified)	4%[46.1 µM]	0%	14µM*	0%	1%	3%
Cc1ccc(-c2nc(CSCC(=O)N3CCN(C(=O)c4ccco4)CC3)c(C)o2)cc1	-3%[46.1 µM]	4%	-15%	?	-3%	22µM*
CCC(C)(C)NC(=O)C1CCC(CNS(=O)(=O)c2ccc3c(c2)CC(C)N3C(C)=O)CC1 (stereo unspecified)	/	5%	/	-1%	-4%	/
O=C(O)c1ccc(CSc2nc(-c3ccc(Cl)cc3)cc(C(F)(F)F)n2)cc1	-26%[46.1 µM]	-2%	13µM*	-2%	-2%	2%
COc1ccc2nc(NC(=O)c3nc(S(=O)(=O)Cc4ccc(C)cc4)ncc3Cl)sc2c1	/	-7%	/	5.6µM*	?	/
Cn1c(=O)c2c(nc(-n3ccnc3)n2Cc2ccccc2)n(C)c1=O	2%[46.1 µM]	2%	-14%	8%	15%	10µM*
Cc1cc(=O)[nH]c2nnc(SCC(=O)Nc3ccc(F)cc3F)n12	/	-7%	/	1%	0%	/
CCOc1ccccc1-n1nnnc1SCC(=O)Nc1cc(C)on1	-7%[46.1 µM]	-2%	3%	-9%	-6%	8.9µM*
CCN1c2ccccc2N(C)C1(C)c1ccccc1 (stereo unspecified)	-9%	16µM*	-7%	4.5µM*	?	-7%
CC1N(C)c2cc(NC(=O)c3ccco3)ccc2C1(C)C (stereo unspecified)	-16%[46.1 µM]	?	-6%	?	28µM*[fluorescent]	-2%
CCOC(=O)c1ccc(NC(=O)c2csnn2)cc1	/	-1%	/	?	-21%	/
N#C/C(=C\c1coc2ccccc2c1=O)C(N)=S	-34%	-7%	/	-14%	-10%	32µM*
Cn1c(-c2ccccc2)cc(=O)c2ccccc21	3%[46.1 µM]	-2%	25µM*	-2%	7%	0%
CCOC(=O)c1c(/N=C/C2=C(O)CC(C)(C)CC2=O)sc(C)c1C	-2%	-2%	-5%	?	-5%	7.1µM*
O=C(Nc1cccc(O)c1)c1cccc(S(=O)(=O)N2CCCC2)c1	-12%[46.1 µM]	1%	-7%	-13%	-17%	-11%
O=C(Nc1ccc(S(=O)(=O)N2CCCC2)cc1)c1ccc2c(=O)n3c(nc2c1)CCCCC3	2%	-5%	-12%	9%	-1%	?
N#CC(=C=[N-])C1=C(C#N)C(c2ccccc2F)C([n+]2ccccc2)C(O)(C2CC2)N1 (stereo unspecified)	?	-1%	-6%	?	-25%	1%
Cc1cc2ccc(=O)oc2cc1OC[C@@H](O)C(C)(C)O	/	4%	?	-2%	4%	?
CC(=O)OC[C@H]1O[C@@H](O/N=C2/[C@H]3O[C@@H]3[C@@H](O)[C@H]3[C@H]2CCn2c(=O)n(-c4ccccc4)c(=O)n23)[C@H](OC(C)=O)[C@@H](OC(C)=O)[C@@H]1OC(C)=O	/	-1%[11.6 µM]	/	-2%[11.5 µM]	1%[11.6 µM]	-10%[13.5 µM]
CC1=NN2C(=N)/C(=C\c3cc(C)n(-c4ccc(C)cc4)c3C)C(=O)N=C2S1	13µM*	6%	/	?	-1%	/
CCOC(=O)c1c(C)[nH]c(N=Nc2ccc(C)cc2)c1C	-23%[46.1 µM]	22%	-22%	7.9µM*	?	4%
CC(=O)c1cccc(S(=O)(=O)NC2CCCCCC2)c1	13%	6%	-14%	-2%	-4%	10µM*
Cc1cc(=O)n(CC(=O)NCc2ccc(OC(C)C)cc2)c2c1c(C)nn2-c1cccc(F)c1	/	0%	/	11%	-1%	/
SMILES	NPSR antag	Tau FP inhib	HPGD block	Tau fibril ThT	Tau fluor counter	ALDH1A1 block
O=C(c1nn(Cc2ccccc2)c(=O)c2ccccc12)N1CCc2ccccc2C1	?	7%	-6%	-11%	-5%	0.89µM*
COc1ccc(-n2cc(CNCCc3cnc[nH]3)c(-c3cccc(F)c3)n2)cc1	-25%	-5%	/	13%	15%	4%
COc1ccc(OC)c(N=CC2=C(O)CC(C)(C)CC2=O)c1	-17%[46.1 µM]	-1%	-20%	-3%	-9%	13µM*
Cc1ccc(CNC(=O)c2cc(=O)c3cc(C)c(C)cc3o2)cc1	/	-10%	/	11%	-2%	/
CCOc1ccc(Br)cc1C(=O)Nc1ccc(C(=O)NCC(C)C)cc1	?	7%	2µM*	-12%	-17%	-2%
Cc1c(Cl)cccc1NC(=S)/C(=C(\[O-])c1ccc(Cl)s1)[n+]1ccccc1	6%	2%	?	2%	4%	9%
Cc1cccc(-n2c(C)cc(C(=O)C(=O)Nc3nncs3)c2C)c1	/	-12%	/	12%	3%	/
CC(C)Cn1c(C(C)C)nc([N+](=O)[O-])c1Sc1ccc(Cl)cn1	-7%[46.1 µM]	2%	-22%	-19%	-13%	22µM*
CNS(=O)(=O)c1cccc(C(=O)OCc2cc(C(C)=O)ccc2OC)c1	-11%	0%	/	0%	-6%	?
CCOC(=O)OCC1OC(C#Cc2ccccc2)C=CC1Oc1cccc(N(C)C)c1 (stereo unspecified)	/	1%[11.6 µM]	/	?	-20%[11.6 µM]	?
CCOc1ccc(C(=O)C2CCN(CC(=O)Nc3ccccc3N3CCOCC3)CC2)cc1	-17%[46.1 µM]	-3%	-25%	-15%	-10%	25µM*
CCc1c(C)sc2c1CCN(Cc1cccc(F)c1)C2c1ccccc1 (stereo unspecified)	/	0%	/	-16%	-2%	/
COc1ccc(/C=C/C(=O)Nc2ccncc2)cc1OC	14%	-4%[2.34 µM]	/	1%	-2%[2.34 µM]	-1%
O=S(=O)(Cc1ccccc1Cl)CC(O)COc1ccccc1Cl (stereo unspecified)	-20%[46.1 µM]	5%	11µM*	-19%	-15%	-4%
C=CCCCCCCC=C	/	/	-1%	/	/	-11%
Cc1cccc(Cn2c(SCCN3CCCCC3)nc3c2c(=O)[nH]c(=O)n3C)c1	-18%	5%	/	16%	16%	/
Cc1ccc(NC(=S)/C(=C(\[O-])c2ccc(Cl)s2)[n+]2cccc(CO)c2)cc1C	-18%	-5%	/	?	-25%	14µM*
CCOc1ccc(/C=N/n2cc(-c3ccccc3)[nH]c2=S)cc1	-33%	-5%	/	?	-22%	3%
COc1cc(C(=O)Nc2nnc(S(=O)(=O)N(C)c3ccccc3)s2)cc(OC)c1OC	/	-15%	/	?	-3%	/
CN(C)c1nc(-c2ccc([N+](=O)[O-])cc2)cs1	-10%[46.1 µM]	10%	-9%	13µM*	?	8%
